The results in this text go back to PubChem BioAssay.

Activity calls are given as the source filed them. Unless noted, how the calls were made is not given here.

Test [1] is described as follows: liver-stage malaria parasite load reduction – cell-based, known kinase inhibitor set, luminescence, hepatoma host viability (AID 624392).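 Further: infected cells incubated roughly two days before readout.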 The conditions noted are these: Plasmodium liver stage in hepatoma cells, luciferase luminescence, concentration not given here; liver cell % of control: measured here: host liver cell viability; parasite % of control: stronger effect = lower value.

Test [2] in a line: altered dexamethasone sensitivity, NF-kB reporter, cell-based, luciferase, IL-1B stimulus (AID 624486).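 On percent of negative control (+Dex): 100% = mean signal of vehicle control wells on the plate.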 The settings on record: IL-1B + dexamethasone, luminescence; percent of negative control (+Dex): actives lie on both sides, concentration not given here; z-score: measured here: IL-1B alone, no Dex.
Test [3] in a line: C. elegans survival during P. aeruginosa infection – whole organism (AID 651566).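 Further: tested at 14 µM; sign flipped so higher z means a lower ratio.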 The conditions noted are these: C. elegans killed by P. aeruginosa, survival ratio.
The nature of test [4]: pro-inflammatory signaling induction in mouse macrophages – cell-based, murine, luminescence (AID 652131). The settings on record: murine macrophage pro-inflammatory reporter, stronger effect = higher value.
In test [5] the target is Cellular tumor antigen p53 (Homo sapiens) (UniProt P04637). Briefly: GFP-p53 level modulators in HPV16+ cells – imaging, known kinase inhibitor set, EGFP/DsRed ratio (AID 1053116).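 Further: cells exposed to compounds for 24 h at 37 °C before reading.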 The conditions noted are these: GFP-p53 stability, stronger effect = higher value; EGFP object count: measured here: GFP-p53 positive objects count.
The nature of test [6]: inducers of IRF3 signaling, differentiated THP-1 – cell-based, PMA-stimulated THP-1, luminescence (AID 1053176). The settings on record: PMA-differentiated THP-1, IRF3 reporter luminescence; stronger effect = higher value.
Test [7] is described as follows: MELAS cybrid and Rieske KO viability enhancers – cell-based, MELAS cybrids, Rieske KO mouse fibroblasts, CellTiter-Glo, primary screen (AID 1508586;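 active means mean z-score across replicates of 1.96 or higher in either the MELAS or the Rieske mutant cell line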;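 further: z relative to plate mean and SD of compound and empty wells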). The conditions noted are these: low glucose. (ATP-based viability assays read luminescence as a measure of living cells.)
[8] abbreviates: MELAS cybrid survival, CellTiter-Glo 48 h, stronger effect = higher value.
[9] abbreviates: Rieske KO mouse fibroblast survival, CellTiter-Glo 72 h.

Cellular tumor antigen p53 (Homo sapiens), sequence (P04637 whole entry, looked up): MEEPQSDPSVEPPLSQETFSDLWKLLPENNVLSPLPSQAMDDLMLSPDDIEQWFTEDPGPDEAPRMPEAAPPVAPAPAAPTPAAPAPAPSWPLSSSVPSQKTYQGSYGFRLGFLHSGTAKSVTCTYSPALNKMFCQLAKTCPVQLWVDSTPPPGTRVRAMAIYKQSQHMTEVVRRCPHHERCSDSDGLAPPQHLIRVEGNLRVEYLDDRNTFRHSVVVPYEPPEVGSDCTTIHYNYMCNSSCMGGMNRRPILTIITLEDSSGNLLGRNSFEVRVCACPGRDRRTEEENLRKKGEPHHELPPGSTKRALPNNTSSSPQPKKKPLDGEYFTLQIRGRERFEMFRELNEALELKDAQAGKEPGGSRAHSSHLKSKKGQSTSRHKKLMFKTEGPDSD

In test [1], `CC(C)c1ccc(-c2cc(C3CNNC3c3ccccn3)ccn2)cc1` (centres undefined) displayed a liver cell % of control of 100%. Also, the parasite % of control in test [1] is 117% (inactive). For the same molecule, the percent of negative control (+Dex) in test [2] was 95.5% (inactive). The z-score in test [2] was 0.855; in test [3] it was 0.505 (inactive); in test [4] it was 0.704 (inactive); in test [7] (setting [8]), 0.0399 (inactive); in test [7] (setting [9]), -0.129. The EGFP object count in test [5] was 2. For the same molecule, in test [5], the EGFP/DsRed ratio was 0.021 (inactive). For the same molecule, in test [6], the fraction signal was -0.0085 (inactive).

In test [1], `COc1cc(Nc2nccc(Nc3ccc4c(C)[nH]nc4c3)n2)cc(OC)c1OC` yielded a liver cell % of control of 142%. Further, the parasite % of control in test [1] was 247% (inactive). Further, in test [2], the percent of negative control (+Dex) was 68% (inactive). The z-score is -1.93 in test [2]; -0.535 (inactive) in test [3]; 2.91 (inactive) in test [4]; -0.786 in test [7] (setting [8]); 5.33 in test [7] (setting [9]). Besides, the EGFP object count in test [5] came out at 2. The EGFP/DsRed ratio in test [5] was 0.0182 (inactive). Further, in test [6], the fraction signal was -0.01 (inactive).

As to `CNC(=O)c1cc(-c2ccc(F)cc2)cc(-c2ccc(S(=O)(=O)N3CCCC3)cc2)c1N`, the liver cell % of control in test [1] stood at 102%. Besides, the parasite % of control in test [1] is 80.4% (inactive). In test [2], the percent of negative control (+Dex) is 92% (inactive). For the same molecule, the z-score in test [2] was -0.05; in test [3], 0.5 (inactive); in test [4], -0.377 (inactive); in test [7] (setting [8]), -0.388 (inactive); in test [7] (setting [9]), -0.623. The EGFP object count in test [5] amounted to 6.5. For the same molecule, the EGFP/DsRed ratio in test [5] is 0.244 (inactive). In addition, the fraction signal in test [6] was -0.007 (inactive).

The molecule `Cc1nc(-c2ccccc2)n2nc(NCCCN3CCOCC3)ncc12` showed a liver cell % of control in test [1] of 97.3%. Also, the parasite % of control in test [1] is 149% (inactive). The percent of negative control (+Dex) in test [2] is 102% (inactive). For the same molecule, the z-score in test [2] was 1.35; in test [3], -0.095 (inactive); in test [4], -1.16 (inactive); in test [7] (setting [8]), -0.231 (inactive); in test [7] (setting [9]), -0.21. Besides, in test [5], the EGFP object count came to 4.5. Further, in test [5], the EGFP/DsRed ratio is 0.201 (inactive). The fraction signal in test [6] was -0.0105 (inactive).

`CCn1c(-c2nonc2N)nc2c(C#CC(C)(C)O)nc(CN3CCCC3)cc21` had a liver cell % of control in test [1] of 107%. In addition, the parasite % of control in test [1] is 162% (inactive). Further, the percent of negative control (+Dex) in test [2] is 85.5% (inactive). Moreover, the z-score in test [2] is -0.04; in test [3] it was -0.175 (inactive); in test [4] it was 0.541 (inactive); in test [7] (setting [8]), -0.869 (inactive); in test [7] (setting [9]), 0.697. Further, the EGFP object count in test [5] worked out at 4. Besides, in test [5], the EGFP/DsRed ratio is 0.0701 (inactive). Besides, in test [6], the fraction signal is 0.0045 (inactive).

In test [1], `COc1ccccc1Nc1ncc(-c2ccccc2)o1` registered a liver cell % of control of 121%. In test [1], the parasite % of control was 132% (inactive). Also, the percent of negative control (+Dex) in test [2] was 243% (active). Moreover, the z-score in test [2] is 9.37; in test [3] it was -1.29 (inactive); in test [4], 5.36 (inactive); in test [7] (setting [8]) it was 0.853 (inactive); in test [7] (setting [9]), -0.618. In test [5], the EGFP object count turned out to be 8.5. Besides, the EGFP/DsRed ratio in test [5] is 0.173 (inactive). The fraction signal in test [6] was 0.001 (inactive).

With `Cn1cc(C2=C(c3cn(C)c4c(N)cccc34)C(=O)NC2=O)c2ccccc21`, in test [1], the liver cell % of control came out at 92.4% and the parasite % of control is 40.1% (inactive). In addition, in test [2], the percent of negative control (+Dex) was 108% (inactive) and the z-score is -1.47. Moreover, in test [5], the EGFP object count was determined as 87.5 and the EGFP/DsRed ratio was 1.36 (active). The fraction signal in test [6] was -0.003 (inactive).

Take `Cc1ccc(C(=O)NC(C)C)cc1-c1ccc(C(=O)NCC2CC2)cc1`: the liver cell % of control in test [1] was 90%. The parasite % of control in test [1] is 124% (inactive). Moreover, the percent of negative control (+Dex) in test [2] was 94.5% (inactive). For the same molecule, the z-score in test [2] was 1.18; in test [3] it was 0.505 (inactive); in test [4] it was 0.198 (inactive); in test [7] (setting [8]), 0.0329 (inactive); in test [7] (setting [9]), 0.189. Further, the EGFP object count in test [5] was found to be 3. For the same molecule, the EGFP/DsRed ratio in test [5] was 0.0297 (inactive). Besides, in test [6], the fraction signal was -0.008 (inactive).

With `CN=C1NC(=O)C(=Cc2ccc3ncccc3c2)S1`, in test [1], the liver cell % of control worked out at 82.2% and the parasite % of control is 65.3% (inactive). In test [2], the percent of negative control (+Dex) was 98.5% (inactive) and the z-score is -0.23. In test [5], the EGFP object count turned out to be 2 and the EGFP/DsRed ratio is 0.0435 (inactive). In test [6], the fraction signal is 0.0015 (inactive).

On to `COc1ccc(OC)c(C2=C(c3cn(C)c4ccccc34)C(=O)NC2=O)c1`, for which, in test [1], the liver cell % of control came to 105% and the parasite % of control is 22.1% (inactive). For the same molecule, in test [2], the percent of negative control (+Dex) was 99% (inactive) and the z-score is -0.03. In addition, in test [5], the EGFP object count was determined as 15 and the EGFP/DsRed ratio was 0.328 (inactive). Also, the fraction signal in test [6] is -0.003 (inactive).

Regarding `O=C1NC(=NCCc2ccc(Cl)cc2)SC1=Cc1ccc2ncccc2c1`, in test [1], the liver cell % of control was 108% and the parasite % of control is 53.8% (inactive). Besides, in test [2], the percent of negative control (+Dex) was 95% (inactive) and the z-score turned out to be 0.425. In test [5], the EGFP object count worked out at 6.5 and the EGFP/DsRed ratio is 0.259 (inactive). In addition, the fraction signal in test [6] was -0.0075 (inactive).

With `CC(C)(O)Cn1c(=O)c(Oc2ccc(F)cc2F)cc2cnc(NC3CCOCC3)nc21`, in test [1], the liver cell % of control was found to be 105% and the parasite % of control was 58.9% (inactive). In addition, in test [2], the percent of negative control (+Dex) was 86% (inactive) and the z-score was -0.37. For the same molecule, in test [5], the EGFP object count stood at 4 and the EGFP/DsRed ratio was 0.0773 (inactive). In test [6], the fraction signal was -0.0135 (inactive).

With `COc1cc[nH]c1C=C1C(=O)Nc2ccc([N+](=O)[O-])c(N3CCC(O)C3)c21` (centres undefined), in test [1], the liver cell % of control was found to be 102% and the parasite % of control is 15.7% (inactive). Further, in test [2], the percent of negative control (+Dex) was 29.5% (active) and the z-score was -7.83. In test [5], the EGFP object count stood at 3.5 and the EGFP/DsRed ratio is 0.0609 (inactive). Also, the fraction signal in test [6] is -0.018 (inactive).

As for `Cn1cc(C2=C(c3ccccc3C(F)(F)F)C(=O)NC2=O)c2ccccc21`, in test [1], the liver cell % of control is 149% and the parasite % of control was 31% (inactive). In addition, in test [2], the percent of negative control (+Dex) was 114% (inactive) and the z-score amounted to 0.1. In test [5], the EGFP object count is 32.5 and the EGFP/DsRed ratio was 0.646 (inactive). Also, the fraction signal in test [6] is 0.01 (inactive).

In the case of `O=C1NC(=NCCc2ccc(F)cc2)SC1=Cc1ccc2ncccc2c1`, in test [1], the liver cell % of control was found to be 127% and the parasite % of control is 57.5% (inactive). In test [2], the percent of negative control (+Dex) is 99.5% (inactive) and the z-score came out at 0.5. For the same molecule, in test [5], the EGFP object count turned out to be 1.5 and the EGFP/DsRed ratio was 0.0132 (inactive). Further, the fraction signal in test [6] was 0.0035 (inactive).

On to `CC(CO)Nc1cc(-c2[nH]c3cccnc3c2-c2ccc(F)cc2)ccn1` (centres undefined), for which, in test [1], the liver cell % of control was determined as 124% and the parasite % of control was 78.1% (inactive). In test [2], the percent of negative control (+Dex) is 85.5% (inactive) and the z-score was -0.435. In test [5], the EGFP object count worked out at 4.5 and the EGFP/DsRed ratio was 0.0626 (inactive). The fraction signal in test [6] is -0.0075 (inactive).

Regarding `O=C1NC(=NCC(CO)c2ccccc2)SC1=Cc1ccc2ncccc2c1` (centres undefined), in test [1], the liver cell % of control was determined as 106% and the parasite % of control is 72.5% (inactive). In test [2], the percent of negative control (+Dex) was 86% (inactive) and the z-score was -0.105. Besides, in test [5], the EGFP object count came out at 0.5 and the EGFP/DsRed ratio was 0.00131 (inactive). Further, the fraction signal in test [6] was 0.006 (inactive).

Consider `COc1cccc(F)c1C(=O)c1cnc(NC2CCN(S(C)(=O)=O)CC2)nc1N`, for which, in test [1], the liver cell % of control was found to be 93.1% and the parasite % of control was 512% (inactive). For the same molecule, in test [2], the percent of negative control (+Dex) is 116% (inactive) and the z-score was found to be 2.08. In test [5], the EGFP object count was 3.5 and the EGFP/DsRed ratio is 0.124 (inactive). Also, the fraction signal in test [6] was -0.018 (inactive).
